Compound activity as filed in PubChem.
PAD4 FP inh = blocks human protein arginine deiminase 4 | Q9UM07 | AID 485272 | 330,000 tested, 0.41% active | recombinant PAD4, RCA probe fluorescence polarization | inhibition, % at 6.36 µM;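 active = percent inhibition above a cutoff equal to the mean of all tested compounds plus 3 SD, cut at about 15% in these data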
Target sequence (Q9UM07 whole entry, looked up): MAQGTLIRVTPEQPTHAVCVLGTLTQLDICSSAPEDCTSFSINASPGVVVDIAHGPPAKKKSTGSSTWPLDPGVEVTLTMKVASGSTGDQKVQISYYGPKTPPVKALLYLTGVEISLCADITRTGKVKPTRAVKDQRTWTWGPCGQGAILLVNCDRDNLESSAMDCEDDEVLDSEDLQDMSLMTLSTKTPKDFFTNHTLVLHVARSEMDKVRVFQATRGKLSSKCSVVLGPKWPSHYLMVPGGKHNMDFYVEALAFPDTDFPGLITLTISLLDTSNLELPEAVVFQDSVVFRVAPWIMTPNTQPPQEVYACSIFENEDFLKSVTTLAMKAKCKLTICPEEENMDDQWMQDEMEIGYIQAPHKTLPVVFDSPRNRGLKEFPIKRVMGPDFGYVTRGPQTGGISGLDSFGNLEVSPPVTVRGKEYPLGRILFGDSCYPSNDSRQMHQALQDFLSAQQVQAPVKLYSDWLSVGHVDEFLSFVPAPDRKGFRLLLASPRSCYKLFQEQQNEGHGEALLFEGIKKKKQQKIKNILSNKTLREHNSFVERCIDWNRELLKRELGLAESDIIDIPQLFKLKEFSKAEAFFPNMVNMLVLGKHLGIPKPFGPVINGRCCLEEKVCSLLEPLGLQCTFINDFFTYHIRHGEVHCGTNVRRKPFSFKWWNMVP
PME-1 inh = PME-1 (human) inhibition; 320,000 tested, 0.53% active; Q9Y570; recombinant PME-1, FP-Rh probe fluorescence polarization; inhibition, % at 5.9 µM;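 active = inhibition above the campaign mean of all compounds plus 3 SD, cut at about 26% in these data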;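 also: competitive labeling of PME-1 active site by serine hydrolase directed probe; inhibitors block probe labeling so polarization falls and inhibition rises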
Fam108B inh = Fam108B inhibition, counter-screen for RBBP9 inhibitors; recombinant Fam108B, FP-Rh probe fluorescence polarization; inhibition, % at 9.51 µM; 300,000 tested, 0.33% active;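 active = inhibition above the screen mean inhibition plus 3 SD, computed separately per campaign, cut at about 18% in these data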;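 also: inhibitors lower polarization as less probe binds the enzyme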
LYPLA1 inh = LYPLA1 (human) inhibition in PME1 counter-screen; O75608; recombinant LYPLA1, FP-Rh probe fluorescence polarization; AID 2174; 320,000 tested, 0.16% active; inhibition, % at 5.9 µM;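 active = inhibition above the mean of all tested compounds plus 3 SD, set per campaign, cut at about 14% in these data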;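 also: inhibitors block serine hydrolase probe labeling of LYPLA1 so polarization falls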
LYPLA2 counter = LYPLA2 (human) inhibition in PME1 counter-screen; O95372; recombinant LYPLA2, FP-Rh probe fluorescence polarization; inhibition, % at 5.9 µM; 320,000 tested, 0.38% active; AID 2177;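 active = inhibition above the screen-wide mean plus 3 SD, limit set per campaign, cut at about 26% in these data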
GSTO1 inh = counter-screen for RBBP9 inhibitors: inhibitors of human GSTO1 | recombinant GSTO1, activity-based probe fluorescence polarization | inhibition, % at 5.96 µM | 300,000 tested, 1.1% active | AID 1974;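 active = inhibition above the campaign mean inhibition plus 3 SD, cut at about 35% in these data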
LYPLA2 conf = LYPLA2 (human) inhibition, confirmation counter-screen; shares compounds with LYPLA2 counter; recombinant LYPLA2, FP-Rh probe fluorescence polarization; inhibition, % at 5.9 µM; 1,100 tested, 72% active; AID 2232;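 active = mean inhibition across replicates above the hit cutoff set in the primary screen, cut at about 26% in these data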;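 also: blocked labeling of the enzyme by serine hydrolase FP-Rh probe lowers polarization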
LYPLA2 ABPP = inhibitors of human LYPLA2; shares compounds with LYPLA2 counter; rhLYPLA2 in mouse brain proteome, gel ABPP FP-Rh; inhibition, % at 20 µM; 150 tested, 30% active; AID 652029;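 active = inhibition of LYPLA2 enzyme probe labeling above about 50%, limit read from the data; inactive = inhibition below that limit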;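 also: loss of FP-Rh probe labeling of the LYPLA2 gel band measured as band density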
PAD4 FP conf = confirmation of human PAD4 inhibitors; shares compounds with PAD4 FP inh; recombinant PAD4, RCA probe fluorescence polarization; inhibition, % at 6.36 µM; 1,200 tested, 28% active;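 active = mean inhibition across replicates above the hit cutoff set by the earlier primary screen, cut at about 15% in these data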;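 also: inhibitors block active-site labeling by the probe so polarization falls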
A number is an active result; . = inactive; / = not tested or not shown. A selection: hits, their analogues and other compounds. The true share with any hit is near 1.8%.

SMILES	PAD4 FP inh	PME-1 inh	Fam108B inh	LYPLA1 inh	LYPLA2 counter	GSTO1 inh	LYPLA2 conf	others
Cc1ccc(C)c(C(=O)CCC(=O)OCn2nnc3ccccc3c2=O)c1	.	.	/	.	.	/	/
COCC(=O)N/N=C\c1ccccc1OC/C=C/c1ccccc1	.	.	.	.	49.6	.	42.4
O=C(Nc1ccc(F)cc1)/C(=C1/CCCCCN1)[N+](=O)[O-]	.	.	.	.	.	.	/
COc1ccc(-n2cnnc2SCC(=O)Nc2cccc(S(=O)(=O)N3CCCCC3)c2)cc1	.	.	.	.	.	.	/
Fc1ccccc1COc1ccc(/C=N/n2cnnc2)cc1	.	.	.	.	26	.	.
COc1ccc(CCN2C(=O)CC(NNc3ccc([N+](=O)[O-])cc3)C2=O)cc1OC (centres undefined)	.	.	.	.	51	.	54	LYPLA2 ABPP=.
COc1ccc(C(=O)c2nccc3cc(OC)c(OC)cc23)cc1OC	60.5	.	/	.	26.3	/	.	PAD4 FP conf=25.1
O=c1[nH]c(C2CCCN(S(=O)(=O)c3cccc(F)c3)C2)nc2c1nnn2Cc1ccccc1 (centres undefined)	.	.	.	.	.	.	/
Cc1ccc(S(=O)(=O)N2CCN(Cc3ccccc3)CC2)c(C)c1N(C)S(=O)(=O)c1ccccc1	.	.	.	.	.	.	/
CCc1cccc(Nc2c([N+](=O)[O-])cc(C(=O)N3CC(=O)Nc4ccccc43)cc2[N+](=O)[O-])c1	.	.	.	.	.	.	/
CCOc1ccccc1NC(=O)Cn1nnc(C(=O)NCc2ccc3c(c2)OCO3)c1N	.	.	.	.	.	.	/
COc1cc(/C=C/C(=O)OCC(=O)N(C)Cc2ccccc2)cc(OC)c1OC	25.8	/	/	/	/	/	/	PAD4 FP conf=.
C#CCn1c(=NC(=O)CN2C(=O)CCC2=O)sc2cc(S(N)(=O)=O)ccc21	.	.	.	.	32.5	.	47.0
COc1ccccc1NC(=O)c1sc2nc(C)cc(C)c2c1N	.	.	.	.	.	.	/
O=C(O)c1cccc(N2C(=O)c3ccc(Oc4ccc(Cl)cc4)cc3C2=O)c1	.	.	.	.	53	.	68	LYPLA2 ABPP=55
O=[N+]([O-])c1ccc(O)c(/C=N/Nc2ccccc2Cl)c1	.	.	.	.	.	.	/
Cc1cc(C)nc(Nc2ccc(O)cc2)n1	.	.	.	.	.	.	/
Cc1ccc(-n2cc(-c3ccccc3)c3c(N4CCN(C)CC4)ncnc32)cc1	.	.	.	.	30	.	.
Cc1ccc(C(=O)c2coc3c2C(=O)C(=O)c2ccccc2-3)cc1	.	.	.	.	.	.	/
Cc1ccccc1C(=O)NCc1nnc(SCC(=O)N2c3ccccc3Sc3ccccc32)n1C	.	.	.	.	.	.	/
O=C(Nc1ccc(S(=O)(=O)N2CCOCC2)cc1)c1ccc(CN2CCc3ccccc3C2)cc1	.	.	.	.	.	.	/
COc1ccc(NC(=O)CCS(=O)(=O)c2ccc(OC)cc2)cc1	20.4	.	.	.	.	.	/	PAD4 FP conf=.
COc1ccc(N2C(=O)CC(N3CCN(c4ccc(C(=O)c5cccnc5)cc4)CC3)C2=O)cc1 (centres undefined)	.	.	.	.	.	.	/
CCOc1cc(CNc2ccc(S(N)(=O)=O)cc2)cc(Cl)c1OC	.	.	.	.	.	.	/
Cc1cc2oc3ccc(NCCCn4ccnc4)cc3c(=O)c2cc1C	.	.	.	.	.	.	/
SMILES	PAD4 FP inh	PME-1 inh	Fam108B inh	LYPLA1 inh	LYPLA2 counter	GSTO1 inh	LYPLA2 conf	others
CCN(c1ccccc1)c1cc2ccccc2c(=O)[nH]1	16.0	.	.	.	.	.	/	PAD4 FP conf=.
O=C(NCC1CCN(c2ccc(S(=O)(=O)N3CCOCC3)cc2)CC1)c1cccc(Cl)c1	.	.	.	.	32	.	31
CC1CCCC(C)N1C(=O)COC(=O)Cc1ccc(F)cc1 (centres undefined)	.	.	.	.	.	.	/
CC(C)(C)c1ccc(-n2ncc3c2CCCC3NC(=O)CN2CCOC2=O)cc1 (centres undefined)	.	.	.	.	.	.	/
COc1ccc(-c2cc(C)no2)cc1S(=O)(=O)N1CCN(c2cccc(C)c2)C(C)C1 (centres undefined)	.	.	.	.	32	.	31
Cc1noc(C)c1C(=O)N1CCCC(N2CCN(c3cccc(C(F)(F)F)c3)CC2)C1 (centres undefined)	.	.	.	.	30.2	.	.
CN(Cc1nc(-c2ccncc2)no1)S(=O)(=O)c1ccccc1	.	.	.	.	.	.	/
COc1cccc(Nc2nc(-c3ccc(O)cc3)cs2)c1	.	.	.	.	.	.	/
Cc1ccc(-n2nnnc2CN2CCCCC2)cc1	.	.	.	.	33	.	.
Cn1cc(C(=O)NCCN2CCN(c3cccc(Cl)c3)CC2)c2c3ccccc3n(C)c2c1=O	.	.	.	.	26	.	35
CCN(CC)S(=O)(=O)c1cccc(-c2nnc(SCCCC(=O)c3ccccc3)o2)c1	.	.	.	.	.	.	/
CC(=O)SCC(=O)N=c1sc2cc(F)ccc2n1C	19.5	.	.	.	.	.	/	PAD4 FP conf=19.1
O=C(Nc1ccc(Nc2ccncc2)cc1)c1ccc(Nc2ccnc3ccc([N+](=O)[O-])cc23)cc1[N+](=O)[O-]	.	.	.	.	27	.	.
Cc1cccc(-n2c(CNC(=O)c3ccc(S(=O)(=O)N4CCCCC4)cc3)n[nH]c2=S)c1	.	.	.	.	79	.	.
O=C(Nc1ccc(Cl)cc1)Nn1cnc2ccccc2c1=O	.	.	.	.	30	.	34
Cc1ccc(Oc2ccc3c(c2)C(=O)N(c2ccc(S(=O)(=O)Nc4nccs4)cc2)C3=O)cc1	.	.	.	.	62.8	.	54.4	LYPLA2 ABPP=53.0
O=C(NCc1ccccc1)C(c1cccnc1)N(C(=O)c1ccccn1)c1ccc(F)cc1 (centres undefined)	.	.	.	.	.	.	/
CCOc1cc(CN2CCN(c3cccc(C(F)(F)F)c3)CC2)ccc1O	.	.	.	.	28	.	29
O=C(Nc1ccn(C2CC(OC(=O)c3ccccc3)C(CO)O2)c(=O)n1)c1ccccc1 (centres undefined)	.	.	.	.	26.0	.	.
O=C(O)c1[nH]c2ccccc2c1-c1ccccc1	104	.	.	.	.	.	/	PAD4 FP conf=.
